Screens: PubChem BioAssay, several laboratories
In the library only some 1.8% were active in any assay of this set; here they are far more common.
A1 inh – inhibitors of the anti-apoptotic protein A1, read as caspase activation | 0.066% of 330,000 active | caspase activation, % (no concentration beside the values) | MEF A1-2A-BIM cells, Caspase-Glo 3/7 luminescence, 3 h; percent of clofoctol response, vehicle zero;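 active = over half of replicate activation scores above 10%, or exactly half above 10 with the replicate mean above 10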
SUMO Mot1 rescue – blocks SUMOylation pathway, rescuing yeast Mot1-301 growth; S. cerevisiae Mot1-301 growth rescue, ATP luminescence, 38.5C; percent above DMSO median, 100 means doubled; growth rescue, % at 18.8 µM; 1% of 320,000 active; AID 2716;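 active = every valid replicate shows activation above 250% relative to neutral control wells; inactive = the rest, any valid replicate at or below 250%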;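 also: OY570 slx delta 5 strain wells were the positive control but not used for scaling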
aDG glyco act – increases alpha dystroglycan glycosylation; Pro5-aDG cells, alpha-DG glycosylation AlphaScreen (IIH6); 0% Pro5, 100% B10-LARGE cell signal; activation, % at 10 µM; 0.22% of 360,000 active; AID 624168;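 active = activation of at least 8% versus controls, or a plate z-score of at least 8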;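 also: Pro5 are CHO cells carrying HIG-tagged alpha-DG that lacks glycosylation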
AI-2 QS modul – modulators of Vibrio harveyi AI-2 quorum sensing system; activity change, % at 7.5 µM; 0.4% of 300,000 active; AID 2094; Vibrio harveyi JMH597 AI-2 luminescence/OD600 ratio, 9 h; hits give low values; strain lacks LuxN and CqsS sensors; 0 = neutral-control median; in the data active = activity change below about -75%, passing the limit was not always enough;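 also: luminescence divided by OD600 gain over 9 h not by final OD600 alone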
ARNT TACC3 PPI – disrupts binding between human ARNT and TACC3; AlphaScreen His-ARNT PAS-B/GST-TACC3 binding, luminescence; TACC3 fragment carries E629A point mutation; Q9Y6A5; inhibition, % at 9.99 µM; AID 623870; 0.66% of 390,000 active;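 active = mean inhibition of replicates at least 50% and at least half of replicates each reaching 50%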;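 also: 0% = complete ARNT plus TACC3 wells and 100% = ARNT alone without TACC3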
* hit, by the source's call; ? = inconclusive; nt = no result given.

SMILES	A1 inh	SUMO Mot1 rescue	aDG glyco act	AI-2 QS modul	ARNT TACC3 PPI
O=C(C[C@H]1CC[C@H](NC(=O)Nc2cc(F)ccc2F)[C@@H](CO)O1)Nc1ccc(-c2ccccc2)cc1	nt	nt	nt	nt	10.4
O=C(N/N=C/c1ccccc1Cl)c1ccncc1	-0.4	-12.1	-0.2	20.3	-2.2
CCN1C(=O)/C(=C2\SC(=S)N(NC(=O)c3ccccc3O)C2=O)c2ccccc21	0.3	-25.0	-0.1	20.3	64.6*
O=C(Nc1ccccc1)N1CCCCN2[C@H](C1)[C@H](c1ccc(C3=CCCCC3)cc1)[C@@H]2CO	nt	nt	nt	nt	-4.0
O=C(Nc1ccc([N+](=O)[O-])cc1)Nc1nc(-c2ccc(Cl)s2)cs1	-0.2	-0.8	-0.4	-85.5*	4.9
Cc1nn(C)c(C)c1CN(C)S(=O)(=O)c1ccc2ccccc2c1	0.0	-19.5	6.5*	nt	nt
Cc1cc(OCC(=O)Nc2ccc(CN3CCOCC3)cc2)c2c(C)c(C)c(=O)oc2c1	0.3	305.1*	-0.3	15.3	-2.2
Cc1cccc(NC(=O)CSc2nnc(C)c(=O)n2N)c1	-0.7	461.1*	0.0	9.1	0.6
CN(Cc1ccccc1)N=Nc1nc[nH]c1C(N)=O	nt	nt	-0.5	nt	nt
Clc1ccc(-c2cc(CSc3ccccc3)on2)cc1	-0.7	-14.1	-0.1	-12.7	-7.3
NNC(=O)c1nc[nH]c1C(=O)Nc1ccccn1	0.0	-7.4	-0.4	13.1	47.8*
CSc1ccc(C(=O)C2CCCN(C(=O)c3cc4cc(F)ccc4[nH]3)C2)cc1 (stereo unspecified)	-0.1	446.7*	0.0	13.1	-7.7
CC(C)n1cnc2c(NCc3ccccc3)cc(Cc3ccc(F)cc3)cc21	0.1	3.4	-0.1	nt	nt
CN(C)CCCN(C(=O)c1ccc(S(=O)(=O)N2CCc3ccccc3C2)cc1)c1nc2ccc(F)cc2s1	30.0*	-17.1	-0.5	6.6	3.5
COC(=O)c1ccc(CNS(=O)(=O)c2ccc3ccccc3c2)cc1	-0.1	330.3*	0.0	5.6	-9.8
CCOC(=O)N1CCN(C2=C(NS(=O)(=O)c3ccc(NC(C)=O)cc3)C(=O)c3ccccc3C2=O)CC1	-0.8	-12.2	0.5	0.6	31.2*
Cc1ccc(Cl)cc1N1CCN(C(=O)C2CCN(S(=O)(=O)c3cccnc3)CC2)CC1	-0.7	6.1	7.5*	27.2	18.7
CC(=NCc1ccco1)c1c(C)[nH]n(-c2nc3ccccc3s2)c1=O	-4.3	352.9*	-0.1	12.5	2.3
COc1ccccc1S(=O)(=O)N[C@@H]1C=C[C@H](CC(=O)N2CCCCC2)O[C@H]1CO	nt	nt	nt	nt	-5.0
CC(=O)N1N=C(c2ccc3ccccc3c2)OC1(C)C	-0.8	7.2	0.1	2.7	-2.5
CCCNC(=O)[C@@H]1[C@@H](CO)[C@@H]2Cn3c(ccc(-c4ccncc4)c3=O)[C@H]1N2C(=O)CC1CC1	nt	nt	nt	nt	-0.6
COC(=O)c1cccc(/C=N/NC(N)=S)c1O	-1.6	9.0	1.8	-57.5	67.3*
COc1ccc(NC(=O)CSc2nnc(C)c(=O)n2N)cc1	-0.4	4.0	-0.3	25.0	-0.8
O=C(NCC1CCCO1)C(=O)N/N=C/c1cc(Cl)ccc1O (stereo unspecified)	0.1	-5.7	0.1	-89.5*	45.8*
COc1cccc(C2c3[nH]c4ccccc4c3CCN2Cc2ncc[nH]2)c1 (stereo unspecified)	-0.9	-6.0	-0.4	21.6	52.6*
SMILES	A1 inh	SUMO Mot1 rescue	aDG glyco act	AI-2 QS modul	ARNT TACC3 PPI
O=C(c1ccc(-c2cccc(C(F)(F)F)c2)o1)N1CCCCCCC1	0.1	532.9*	0.1	20.7	nt
C[C@@H]1CN([C@H](C)CO)C(=O)CCCn2nncc2CO[C@H]1CN(C)S(=O)(=O)c1cccs1	nt	nt	1.2	nt	-7.8
C[C@@H]1CN([C@H](C)CO)C(=O)Cc2cc(NC(=O)CCN3CCOCC3)ccc2O[C@H]1CN(C)C(=O)Nc1ccc2c(c1)OCO2	nt	nt	nt	nt	46.5*
CC[C@]12c3[nH]c4ccccc4c3CCN1C(=O)C(CC(=O)NCCc1ccccn1)C[C@@H]2C(=O)N1CCN(C(=O)C2CC2)CC1 (stereo partly specified)	-0.6	11.4	0.8	nt	-0.9
COc1cccc(N2CCN(C(=O)c3cccc(S(=O)(=O)N4CCCC4)c3)CC2)c1	nt	nt	0.0	nt	nt
CC(C)C(=O)Nc1ccc(-c2nc3ccccc3c(=O)o2)cc1	-3.3	0.0	0.2	13.6	16.2*
CCCNC(=O)C[C@@H]1CC[C@H]2[C@@H](COC[C@@H](O)CN2C(=O)CC)O1	nt	nt	nt	nt	-1.3
CCn1cc(C(=O)O)c(=O)c2cc(F)c(N/N=C/c3ccccc3[N+](=O)[O-])cc21	?	668.8*	-0.5	18.3	13.0
CCCCn1c(CN2CCN(C)CC2)nc2ccccc21	-0.4	-19.0	-0.2	26.7	3.5
Cc1ccc(-c2cc(C(F)F)n3ncc(C(=O)N4CCCc5ccccc54)c3n2)cc1	0.0	382.8*	0.0	-3.8	2.0
COc1ccc(NC(=O)CSc2ccc(-c3ccccn3)nn2)cc1OC	-0.2	8.6	0.8	16.3	nt
Cc1ccc(SCC(=O)NCC2CCCO2)cc1 (stereo unspecified)	-0.4	-12.5	-0.5	17.7	-8.6
CC(C)NC(=O)N(C)C[C@@H]1Oc2ccc(NC(=O)Nc3ccc(C(F)(F)F)cc3)cc2CC(=O)N([C@@H](C)CO)C[C@H]1C	nt	nt	nt	nt	46.1*
Cc1ccc(/C=N/Nc2nncc(-c3ccccc3)n2)o1	-1.2	4.7	0.5	38.4	-3.0
Cc1c(C(=O)OCC(=O)c2ccc3c(c2)OCCO3)oc2ccccc12	-6.9	312.1*	-0.1	6.2	-9.5
Cc1ccc(/C(=N/Nc2ncnc3ccccc23)C(=O)O)cc1	-0.9	2.0	0.0	-8.1	60.8*
O=C(CSc1n[nH]c(-c2ccncc2)n1)Nc1ccc(F)cc1	-0.4	5.6	-0.1	22.1	-1.1
CCCCNC(=O)c1onc(CSc2ccc(Cl)cc2)c1C(=O)NCCCC	-2.1	0.0	0.2	13.4	-3.0
COC(=O)c1ccc(NC(=O)C2CCN(C(=O)c3cc(OC)c(OC)c(OC)c3)CC2)cc1	-0.3	335.5*	0.3	nt	nt
COc1cc(OC)c2c(-c3ccccc3)cc(=O)oc2c1	-0.8	319.4*	-0.4	30.5	-9.8
CN1CCOCCOCCOCCN(C)C1=S	1.3	-4.3	-0.3	16.9	-15.2
Cc1ccc(S(=O)(=O)N2CCCC(C(=O)NCC3CCCO3)C2)cc1 (stereo unspecified)	0.2	17.0	0.0	24.2	-3.0
CN1C(=O)c2cc(NC(=O)Cc3cccs3)ccc2OC[C@@H]2O[C@H](CC(=O)NCC3CC3)CC[C@@H]21	nt	nt	nt	nt	-23.9
Cc1nnc2sc(SCC(=O)Nc3cccc(Cl)c3)nn2c1=O	1.0	-1.6	0.1	8.7	64.7*
CC1(C)CC(NC(=O)c2cccc(S(=O)(=O)N(Cc3ccccc3)c3ccccc3)c2)CC(C)(C)N1	-0.3	-15.2	6.8*	5.5	5.2
COc1ccc(Cl)cc1C=CC=NNS(=O)(=O)c1ccc(C)cc1	nt	nt	2.1	nt	0.7
